Source: PubChem BioAssay
A3A deaminase = blocks human APOBEC3A ssDNA deamination; AID 493011; P31941; 330,000 tested, 0.41% active; inhibition, % at 20 µM; recombinant A3A, FAM/TAMRA ssDNA deamination fluorescence;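 active = at least 40% inhibition at 20 µM here, with at most 30% in a related deaminase screen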;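 also: plate controls were A3A with DMSO for no effect and wells lacking A3A enzyme for full effect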
Target sequence (P31941 whole entry, looked up): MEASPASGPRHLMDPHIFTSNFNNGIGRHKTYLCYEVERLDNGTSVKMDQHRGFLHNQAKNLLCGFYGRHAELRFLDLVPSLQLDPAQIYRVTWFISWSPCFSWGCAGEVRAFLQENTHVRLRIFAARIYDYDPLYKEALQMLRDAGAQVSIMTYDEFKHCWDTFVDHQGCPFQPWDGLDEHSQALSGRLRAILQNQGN
PfGluPho inh = PfG6PD (Plasmodium falciparum) enzyme inhibition. PfGluPho enzyme, NADPH resazurin-diaphorase fluorescence. inhibition, % at 20 µM. 350,000 tested, 0.78% active. AID 504690;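 active = inhibition reaching at least a set limit at 20 µM in the primary screen, cut at about 59% in these data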;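 also: 0% = DMSO wells with substrate and 100% = DMSO wells lacking glucose-6-phosphate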
APOBEC3G inh = inhibitors of human APOBEC3G DNA deaminase; Q9HC16; recombinant A3G, ssDNA deamination FAM/TAMRA fluorescence; AID 493012; inhibition, % at 20 µM; 330,000 tested, 0.28% active;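 active = inhibition of at least 40% at 20 µM, with no more than 30% in the related APOBEC3A deaminase screen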;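 also: plate controls were DMSO wells with A3G for no effect and wells lacking A3G enzyme for full effect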
CR mimetic SO = yeast age-related superoxide inhibition as caloric restriction mimetic | superoxide response (% of plate mean), % at 10 µM | 330,000 tested, 0.18% active | S. cerevisiae aged cells, superoxide DHE fluorescence; stronger effect = lower value | AID 2690;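 active = superoxide response under a set limit, about three screen SD below normal, cut at about 65% in these data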;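 also: yeast aged for seven days with compound at 30 °C before DHE staining; 100% = average MFI of all compound-treated wells on the plate with controls excluded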
M18AAP inhibitor = PfM18AAP enzyme inhibition | recombinant PfM18AAP, H-Glu-NHMec fluorogenic cleavage | inhibition, % at 7.35 µM | 290,000 tested, 1.2% active | AID 1822;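 active = inhibition above the campaign mean inhibition over all tested compounds plus 3 SD, cut at about 28% in these data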;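 also: 0% = plate median of test compound wells and 100% = 2 mM ZnCl2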
APOBEC3G confirm = confirmation of human APOBEC3G DNA deaminase inhibitors. shares compounds with APOBEC3G inh. recombinant A3G ssDNA deaminase, UDG/FAM-TAMRA fluorescence. inhibition, % at 20 µM. 890 tested, 72% active;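 active = inhibition reaching a set limit in any replicate at 20 µM, the limit being 80% of the first screen's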
UDG ctr A3G = inhibits E. coli UDG, flagging false APOBEC3G inhibitors; shares compounds with APOBEC3G inh; inhibition, % at 20 µM; UDG counterscreen, FAM/TAMRA oligo fluorescence; 710 tested, under 10 active; AID 504715;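 active = compounds giving 40% or more inhibition at 20 µM in any one of the three replicates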;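 also: plate controls were DMSO wells with UDG and oligo for no effect and DMSO wells lacking both for full effect; inhibitors lower the FAM signal released by uracil excision and alkaline cleavage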
Target sequence (P12295 whole entry, looked up): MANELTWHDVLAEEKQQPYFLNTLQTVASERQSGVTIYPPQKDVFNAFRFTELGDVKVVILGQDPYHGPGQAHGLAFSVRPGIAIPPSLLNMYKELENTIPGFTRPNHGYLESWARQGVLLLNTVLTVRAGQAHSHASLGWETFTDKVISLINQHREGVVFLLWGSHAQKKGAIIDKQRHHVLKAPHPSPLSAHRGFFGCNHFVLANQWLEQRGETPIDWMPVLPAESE
Active calls of the source: *; . = no result shown. In the library only some 2.4% were active in any assay of this set; here they are far more common.

SMILES | A3A deaminase | PfGluPho inh | APOBEC3G inh | CR mimetic SO | M18AAP inhibitor | APOBEC3G confirm | UDG ctr A3G
Cn1c(CSc2nc3ccccc3s2)n[nH]c1=S | 6 | 17 | 48* | 100 | 30* | 58* | -3
COC(=O)N1CCc2c(sc(NC(=O)C3COc4ccccc4O3)c2C(N)=O)C1 (stereo unspecified) | 2 | 57 | 50* | 113 | . | 21* | -4
COc1ccc(-c2nc(=S)[nH][nH]2)cc1 | -3 | 29 | 62* | 109 | -37 | 95* | -4
Cc1ccc(-c2cc(-c3ccccc3Cl)c(C#N)c(N)n2)o1 | 7 | 56 | 2 | 98 | 0 | . | .
CCOC(=O)c1cc(C#N)c(SCC(=O)c2cc(C#N)c(SC)nc2C)[nH]c1=O | 2 | 22 | 43* | 90 | 5 | 17* | -4
Oc1ccc(-c2nc(=S)[nH][nH]2)cc1 | -3 | 17 | 64* | 80 | 18 | 90* | -1
O=c1[nH]c2ccccc2c(O)c1-[n+]1ccccc1 | 2 | 40 | 7 | 87 | 1 | . | .
COc1ccc(N2CCN(c3ccc(C(N)=O)cc3[N+](=O)[O-])CC2)cc1 | 2 | -7 | -2 | 90 | 7 | . | .
Cc1ccc(CN(Cc2ccccc2)C(=S)NCC(=O)NCc2cccnc2)o1 | -4 | 17 | 45* | 117 | 19 | 7 | 3
COC(=O)CSc1n[nH]c(=S)s1 | -2 | 7 | 50* | 174 | 22 | 65* | 2
CCOC(=O)C1=CN(Cc2ccco2)S(=O)(=O)NC1c1ccc(C(F)(F)F)cc1 (stereo unspecified) | 3 | 29 | 5 | 100 | . | . | .
COc1cc(C2Nn3c(nnc3-c3ccccc3OC)S2)ccc1O (stereo unspecified) | -1 | 35 | 45* | 100 | 17 | 82* | -2
CCN(C(=O)CSc1n[nH]c(N)n1)C1CCCCC1 | 2 | -4 | -1 | 100 | . | . | .
Cn1c(CSCCOc2ccccc2)n[nH]c1=S | 4 | 20 | 41* | 96 | 21 | 24 | .
O=C(CCc1ccccc1)n1nc(-c2ccco2)nc1SCc1ccccc1 | . | 7 | . | . | 12 | . | .
Cc1ccc(Cc2c(-c3ccccc3)nc3ccc(Br)cn23)cc1 | . | 31 | . | . | . | . | .
CCn1cc(C(=O)NCC(OC)OC)c(=O)c2cc(S(=O)(=O)N3CCC(C)CC3)ccc21 | -2 | 0 | 59* | 102 | -13 | -2 | -2
O=[N+]([O-])c1ccccc1/C=N/n1c(-c2cccnc2)n[nH]c1=S | -4 | 37 | 69* | 114 | 8 | 80* | -1
CCCS(=O)(=O)N1CCc2ccc(NC(=O)C3CCCO3)cc2C1 (stereo unspecified) | -1 | -2 | -8 | 94 | 4 | . | .
C=C(C)C(=O)Nc1cccc(C2=NOC3(C2)C[C@H](C(N)=O)N(C(=O)c2ccccc2)C3)c1 (stereo partly specified) | 10 | -2 | 63* | 101 | . | 65* | 3
COC(=O)c1ccc(CSc2n[nH]c(=S)s2)o1 | 0 | 21 | 50* | 97 | 6 | 59* | 3
CCOC(=O)c1cc(-c2ccc(OC)cc2)nn1-c1ccccc1C(=O)O | 27 | 7 | 63* | 98 | -4 | 41* | -3
Cn1c(-c2sc3ccccc3c2Cl)n[nH]c1=S | -3 | -6 | 41* | 104 | 14 | 63* | -2
Cc1ccccc1-n1c(N)c(C(=O)Nc2ccc(F)cc2)sc1=S | 2 | 34 | -12 | 79 | 20 | . | .
Cc1cc(F)ccc1S(=O)(=O)Nc1ncnc2sc3c(c12)CCC3 | -1 | -11 | 51* | 104 | 6 | -4 | 2
Cc1ccc(C(=O)N2CCC(C(=O)NC3CCCC3)CC2)cc1 | 0 | -4 | 69* | 95 | -13 | -5 | 1
S=c1[nH]nc(-c2ccncc2)n1/N=C/c1ccccc1 | -3 | 5 | 55* | 100 | 20 | 71* | 1
CCSc1n[nH]c(=S)s1 | -6 | 8 | 52* | 102 | 6 | 59* | 0
O=C(NCc1nnc(SCC(=O)N2CCCCCC2)o1)c1ccco1 | -1 | -16 | 77* | 92 | -9 | 3 | 6
